Records with an inconclusive call do not appear. Activity calls are given as the source filed them. The call rests on the fitted dose curve. Bridge positions count the residues as written; N and C are the ends. Square brackets hold non-standard residues; d marks the D form. Peptide text beside a SMILES is read from it. Orn = NCCC[CH](N)C(=O)O; Mpa = O=C(O)CCS

Test [1] can be described thus: Primary qHTS for inhibitors of SARS-S pseudo-typed particle cell entry (AID 1479145). Further: nearly all actives have a fitted effect of over 45% in size. On activity change, negative = inhibition: on the % scale 0 is the no-effect control and ±100 the full control effect. The settings on record: outcome: dose series up to 57.1 µM unless noted. Background: In qHTS, concentration-response curves come from the screen itself.
Test [2] is described as follows: Primary qHTS for Huh7 cytotoxicity: counterscreen for inhibitors of MERS-S pseudotyped particle cell entry (AID 1479147). Conditions: outcome: dose series up to 57.1 µM unless noted.
The nature of test [3]: Primary qHTS for inhibitors of MERS-S pseudo-typed particle cell entry (AID 1479149). Further: nearly all actives have a fitted effect of over 60% in size. On activity change, negative = inhibition: on the % scale 0 is the no-effect control and ±100 the full control effect. Conditions: outcome: dose series up to 57.1 µM unless noted.
Test [4] is described as follows: Primary qHTS for Vero E6 cytotoxicity: counterscreen for inhibitors of SARS-S pseudo-typed particle cell entry (AID 1479150). Conditions: outcome: dose series up to 57.1 µM unless noted.
Test [5] in a line: Cytotoxicity counterscreen for inhibitors of SARS-CoV-2 cell entry (AID 1645845). Further: nearly all actives have a fitted effect of over 50% in size. The settings on record: outcome: dose series up to 57.1 µM unless noted. In outline:
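48 h compound treatment (after 1 h preincubation), HEK293-ACE2 cells, 37 C/5% CO2; ATP luminescence endpoint; normalized to cell wells and media blanks.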

Test [6] in a line: Primary qHTS to identify inhibitors of SARS-CoV-2 cell entry (AID 1645846). Further: nearly all actives have a fitted effect of over 45% in size. Further: potency means the concentration at half of the fitted maximal effect. Conditions: SARS-CoV-2 pseudovirus cell entry assay, luminescence; activity change, negative = inhibition: at 57.1 µM (top of the series) unless noted. In outline: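 Data are normalized to wells receiving SARS-CoV-2-S pseudoparticles and those given bald particles. Entry signal was luciferase luminescence in stable hACE2 Expi293F cells, 48 hr post-infection, after 1 hr compound pretreatment.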

For the compound `O[C@@H]1[C@@H](O)[C@@H](O)OC[C@@H]1O`, the Potency result in test [1], in test [2], in test [3], in test [4] and in test [5] was “inactive” in each case. The activity change, negative = inhibition in test [6] is -10.9% [at 171 µM].

Consider `CN(CC(=O)N1CCOCC1)Cc1c(Cl)cccc1NC(=O)c1ccccc1`, for which the Potency result in test [1], in test [2], in test [3], in test [4] and in test [5] was “inactive” each time. Further, the activity change, negative = inhibition in test [6] is -38.4%.

As for `CCOc1ccc(CC2NC(=O)CCSSCC(C(=O)N3CCCC3C(=O)NC(CCCN)C(=O)NCC(N)=O)NC(=O)C(CC(N)=O)NC(=O)C(C(C)O)NC(=O)C(C(C)CC)NC2=O)cc1` (configuration not stated) ([Mpa]Y(Et)ITNCP[Orn]G-NH2; disulfide 1-6; configuration not given here), the Potency entry in test [1], in test [2], in test [3], in test [4] and in test [5] was “inactive” each time. The activity change, negative = inhibition in test [6] was -38.4%.

`CCCCCCCCCCCCCCCC(=O)OCC(=O)[C@@]1(O)[C@H](C)C[C@H]2[C@@H]3CCC4=CC(=O)C=C[C@]4(C)[C@@]3(F)[C@@H](O)C[C@@]21C`: the Potency entry in test [1], in test [2], in test [3], in test [4] and in test [5] was “inactive” in each case. Also, in test [6], the activity change, negative = inhibition was determined as 3.26%.

In the case of `C[C@@H]1CC2C3C[C@H](F)C4=CC(=O)C=C[C@]4(C)[C@@]3(F)[C@@H](O)C[C@]2(C)[C@@]1(OC(=O)c1ccco1)C(=O)SCF` (some centres not stated), the Potency result in test [1], in test [2], in test [3], in test [4] and in test [5] was “inactive” throughout. In test [6], the activity change, negative = inhibition turned out to be 3.79%.

For `Oc1c(Br)cc(Br)cc1CNC1CCC(O)CC1` (configuration not stated), the Potency result in test [1], in test [2], in test [3], in test [4] and in test [5] was “inactive” in each case. Moreover, in test [6], the activity change, negative = inhibition is -15.3%.

Take `N#C[C@@H]1CCCN1C(=O)CNC12CC3CC(CC(O)(C3)C1)C2`: the Potency result in test [1], in test [2], in test [3], in test [4], in test [5] and in test [6] was “inactive” in each case.

Regarding `CO/N=C(\C(=O)N[C@@H]1C(=O)N2C(C(=O)O)=C(CSc3cnns3)CS[C@H]12)c1csc(N)n1`, the Potency result in test [1], in test [2], in test [3], in test [4] and in test [5] was “inactive” each time. In test [6], the activity change, negative = inhibition is -7.92%.

As for `CO[C@H]1C[C@@H](O[C@@H]2/C(C)=C/C[C@@H]3C[C@@H](C[C@]4(CC[C@H](C)[C@@H](C5CCCCC5)O4)O3)OC(=O)[C@@H]3C=C(C)/C(=N/O)[C@H]4OC/C(=C\C=C\[C@@H]2C)[C@]43O)O[C@@H](C)[C@H]1O`, the Potency entry in test [1], in test [2], in test [3], in test [4], in test [5] and in test [6] was “inactive” each time.

In the case of `O=P(O)(O)C(O)(Cc1cnc2ccccn12)P(=O)(O)O`, the outcome was “inactive [at 0.573 µM]” in test [1]; “inactive [at 0.573 µM]” in test [2]; “inactive [at 0.573 µM]” in test [4]; “inactive [at 0.702 µM]” in test [5]; “inactive [at 0.702 µM]” in test [6]. Also, in test [3], the activity change, negative = inhibition is -0.315% [at 0.573 µM] (inactive).

Take `CN[C@H]1C[C@@H](N)[C@H](O)[C@@H](O[C@@H]2O[C@H](CO)[C@H](O)[C@@H]3OC4(O[C@H]23)O[C@H]([C@@H](N)CO)[C@H](O)[C@H](O)[C@H]4O)[C@@H]1O` (some centres not stated): the Potency entry in test [1], in test [2], in test [3], in test [4] and in test [5] was “inactive” throughout. For the same compound, in test [6], the Potency is 17.8 µM (active).

With `C=C(C)CNc1ccc(C(C)C(=O)O)cc1` (configuration not stated), the Potency result in test [1], in test [2], in test [3], in test [4] and in test [5] was “inactive” each time. For the same compound, the activity change, negative = inhibition in test [6] was -20.2%.

As for `C[N+](C)(CCCCCC[N+](C)(C)C1c2ccccc2-c2ccccc21)C1c2ccccc2-c2ccccc21`, the Potency entry in test [1], in test [2], in test [3], in test [4] and in test [5] was “inactive” in each case. The activity change, negative = inhibition in test [6] was -0.342%.

Regarding `Cc1cc2nc3c(=O)[nH]c(=O)nc-3n(C[C@H](O)[C@H](O)[C@H](O)COP(=O)(O)OP(=O)(O)OC[C@H]3O[C@@H](n4cnc5c(N)ncnc54)[C@H](O)[C@H]3O)c2cc1C`, the Potency entry in test [1], in test [2], in test [3], in test [4] and in test [5] was “inactive” throughout. For the same compound, in test [6], the activity change, negative = inhibition was -9.08% [at 27.1 µM].

Take `CC=CC1=C(C(=O)O)N2C(=O)[C@@H](NC(=O)[C@H](N)c3ccc(O)cc3)[C@H]2SC1`: the Potency result in test [1], in test [2], in test [3], in test [4], in test [5] and in test [6] was “inactive” each time.

Turning to `C/C(=C\C(=O)OCCCCCCCCC(=O)O)C[C@@H]1OC[C@H](C[C@@H]2O[C@H]2[C@@H](C)[C@H](C)O)[C@@H](O)[C@H]1O`, the Potency result in test [1], in test [2], in test [3], in test [4] and in test [5] was “inactive” in each case. The activity change, negative = inhibition in test [6] is -28.4%.

As for `CC(=O)OCC(=O)[C@@]12OC3(CCCC3)O[C@@H]1C[C@H]1[C@@H]3CCC4=CC(=O)C=C[C@]4(C)[C@@]3(F)[C@@H](O)C[C@@]12C`, the Potency entry in test [1], in test [2], in test [3], in test [4], in test [5] and in test [6] was “inactive” in each case.

`CC(OC(=O)OC1CCCCC1)OC(=O)C1=C(CSc2nnnn2CCN(C)C)CS[C@@H]2[C@H](NC(=O)Cc3csc(N)n3)C(=O)N12` (some centres not stated): the Potency entry in test [1], in test [2], in test [3], in test [4] and in test [5] was “inactive” throughout. Also, the activity change, negative = inhibition in test [6] was -37%.

On to `CC(=O)OCC(=O)[C@@]1(O)[C@H](C)C[C@H]2[C@@H]3C[C@H](F)C4=CC(=O)C=C[C@]4(C)[C@H]3[C@@H](O)C[C@@]21C`, for which the Potency entry in test [1], in test [2], in test [3], in test [4] and in test [5] was “inactive” throughout. In addition, in test [6], the activity change, negative = inhibition was -11.4%.

With `Nc1nc(CC(=O)Nc2ccc(CCNC[C@H](O)c3ccccc3)cc2)cs1`, the Potency result in test [1], in test [2], in test [3], in test [4] and in test [5] was “inactive” throughout. Moreover, the activity change, negative = inhibition in test [6] was -24.2%.

Regarding `C#C[C@]1(O)CCC2C3CCC4=C(CCC(=O)C4)C3CC[C@@]21C` (some centres not stated), the Potency entry in test [1], in test [2], in test [3], in test [4] and in test [5] was “inactive” each time. Also, in test [6], the activity change, negative = inhibition is -12.9%.

For `C[C@H]1C[C@@H]2[C@H]([C@@H](O)C[C@@]3(C)[C@H]2CC[C@]3(O)C(=O)COC(=O)CCC(=O)O)[C@@]2(C)C=CC(=O)C=C12`, the Potency entry in test [1], in test [2], in test [3], in test [4] and in test [5] was “inactive” throughout. Also, the activity change, negative = inhibition in test [6] is -18.6%.

(Values after PubChem BioAssay (NCATS).)
